Sampled rows, rich in hits. Any-hit rate of the full collection: about 7.4%.
Rab9 promoter act: qHTS Assay for Rab9 Promoter Activators | Huh7 Rab9 promoter-luciferase reporter, luminescence, 24 h | Potency, µM (doses to about 9.22 µM), for inactives: at the top dose activation, negative = inhibition, actives largely listed as activators | actives 2.8% (n = 320,000); further: % of control where 0% means no effect; nearly all actives have a fitted effect of over 60% in size
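Using Huh7 cells stably transfected with Rab9 promoter–luciferase, compounds were incubated 24 h at 37 °C, 5% CO2; luciferase luminescence was read 10 min after reagent addition.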
NPC1 promoter act: qHTS Assay for NPC1 Promoter Activators | Potency, µM (top dose mostly 9.22 µM), for the others: top-dose activation, hits mostly activators | actives 2.4% (n = 320,000) | Huh7 NPC1 promoter luciferase reporter, 24 h | AID 485313, 2010; further: % of control where 0% means no effect; nearly all actives have a fitted effect of over 60% in size
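Readout is luciferase luminescence, reflecting NPC1 promoter activation in stably transfected Huh7 cells after 24 h compound exposure at 37 °C in reduced-serum medium with 10% FBS.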
SMN2 splice up: qHTS Assay for Enhancers of SMN2 Splice Variant Expression; Potency, µM (highest dose often 46.1 µM), inactives show top-dose activity change, positive = activation, usual class: activators; HEK293 SMN2-luciferase splicing reporter, luminescence, 30-36 h; actives 2.8% (n = 210,000); AID 1458, 2008; further: % of control where 0% means no effect; nearly all actives have a fitted effect of over 55% in size
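HEK293 cells carry an SMN2 […]–luciferase reporter in which exon 7 inclusion puts luciferase in frame. Cells were plated 10-12 h before compound addition, then incubated 30-36 h at 37C. ONE-Glo luminescence was read; sodium butyrate at 4.5 mM final served as control.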
KinaseGlo FLuc: Counterscreen for Luciferase (Kinase-Glo TM) Inhibition. Luciferin 4-monooxygenase (Photuris pensylvanica), Q27757. Kinase-Glo luciferase, ATP luminescence, 8 min. Potency, µM (top dose mostly 38.3 µM), for inactives: at the top dose activity change, negative = inhibition, usual class: inhibitors. actives 0.28% (n = 200,000). AID 1379, 2008; further: on the % scale 0 is the no-effect control and ±100 the full control effect; nearly all actives have a fitted effect of over 60% in size
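Compound is pinned into ATP-containing buffer (10 uM ATP, imidazole pH 7.2, 7 mM MgCl2). Kinase-Glo luciferase reagent is then added. Light output is recorded following an 8-min room-temperature incubation.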
FLuc modulator: qHTS profiling assay for firefly luciferase inhibitor/activator using purifed enzyme and Km concentrations of substrates (counterscreen for miR-21 project); Luciferin 4-monooxygenase (Photinus pyralis), P08659; AID 588342, 2011; purified FLuc, Km substrates, luminescence inhibition; actives 6.9% (n = 360,000); Potency, µM (highest dose often 57.5 µM), without a hit: top-dose activity change, negative = inhibition, actives largely listed as inhibitors;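 further: plate controls were vehicle for no effect and reference inhibitor for full effect; nearly all actives have a fitted effect of over 55% in size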
Target sequence (P08659 whole entry, looked up): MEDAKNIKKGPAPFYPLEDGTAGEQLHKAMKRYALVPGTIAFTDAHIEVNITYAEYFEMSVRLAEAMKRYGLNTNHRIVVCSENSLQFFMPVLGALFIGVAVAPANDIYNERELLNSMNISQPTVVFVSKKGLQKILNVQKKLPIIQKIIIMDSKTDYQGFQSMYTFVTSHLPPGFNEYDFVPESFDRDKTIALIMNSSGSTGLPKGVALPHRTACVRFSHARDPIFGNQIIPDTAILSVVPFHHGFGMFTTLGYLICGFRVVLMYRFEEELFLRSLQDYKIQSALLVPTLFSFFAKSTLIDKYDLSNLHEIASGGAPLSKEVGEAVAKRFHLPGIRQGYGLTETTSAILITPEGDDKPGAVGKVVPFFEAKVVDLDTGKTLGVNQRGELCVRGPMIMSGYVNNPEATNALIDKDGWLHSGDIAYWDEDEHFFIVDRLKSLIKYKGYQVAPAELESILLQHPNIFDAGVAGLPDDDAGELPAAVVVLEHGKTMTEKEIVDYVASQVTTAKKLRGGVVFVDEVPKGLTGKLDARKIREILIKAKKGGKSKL
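Purified P. pyralis luciferase (10nM final) with 10uM D-luciferin and 10uM ATP (Km levels) in 50mM Tris acetate pH 7.5, 10mM Mg acetate, 0.01% Tween-20, 0.05% BSA; qHTS 6-point titration, ~60 µM downward; luminescence read.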
ELG1 genotox: qHTS screen for small molecules that induce genotoxicity in human embryonic kidney (HEK293T) cells expressing luciferase-tagged ELG1; actives 1.3% (n = 330,000); HEK293T ELG1-luciferase reporter, luminescence, 16 h; Potency, µM (series often up to 46 µM), for inactives: at the highest dose activity change, positive = activation, usual class: activators; further: % of control where 0% means no effect; nearly all actives have a fitted effect of over 60% in size
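DMSO vehicle served as control against compound-treated ELG1-luciferase HEK293T cells; exposure lasted 16 hr at 37 °C and 5% CO2, followed by ONE-Glo luminescence detection after 30 min.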
Starred values were filed as active, the others as inactive; u = inconclusive; x = not tested or not shown; [ ] = another dose, or the depositor's remark. The call rests on the fitted dose curve; in most records, active means well fitted curve in the direction sought with a large enough effect; inconclusive means small, poorly fitted or top-dose-only effect, or another doubt; inactive means no such curve, though single readings can be large; an effect the other way counts as inactive or inconclusive. Potency means the concentration at half of the fitted maximal effect.

SMILES	Rab9 promoter act	NPC1 promoter act	SMN2 splice up	KinaseGlo FLuc	FLuc modulator	ELG1 genotox
COc1ccc2oc(C(=O)Nc3cccc(S(=O)(=O)N4CCOCC4)c3)c(C)c2c1	1%	2%	x	x	6µM*	-5%
CCOc1cc(/C=N/Nc2ncnc(Cl)c2N)ccc1O	22%	16%	23%	-10%	11µM*	u
Cc1cc(=O)n2[nH]c(-c3ccc(C(C)(C)C)cc3)cc2n1	24%	20%	-88%	0%	11µM*	6%
CCOC(=O)c1ccc(NC(=O)Cn2nc(C)c3nn(-c4ccc(Cl)cc4)c(C)c3c2=O)cc1	x	x	x	x	-16%	x
CCN(CC)c1ccc(/C=N/NC(=O)CNC(=O)/C=C/c2ccco2)cc1	-1%	-1%	x	x	24µM*	2%
O=C(c1ccc2nc(N3CCOCC3)sc2c1)N1CCN(C(=O)c2ccco2)CC1	2%	-1%	-7%	1%	4%	13%
COc1ccc(-c2nsc3c(N4CCCC4)ncnc23)cc1	0.11µM*	4µM*	u	-5%	0.13µM*	x
CC(C)OC(=O)CSc1ncnc2c1cnn2-c1ccccc1	20%	2%	-14%	-3%	8.5µM*	27%
O=C(NCCN1CCOCC1)c1cc(-c2ccccc2Cl)on1	-8%	-2%	x	x	u	9%
Cc1ccc2occ(-c3cc(-c4ccc(F)cc4)nc4c3COc3ccc(F)cc3-4)c(=O)c2c1	x	x	-3%	x	-2%	x
CCOC(=O)Cc1csc(NC(=S)NC(=O)c2ccccc2Br)n1	-2%	-4%	x	-2%	21µM*	4%
COc1ccc(-c2nn(-c3ccccc3)cc2/C=N/O)cc1OC	1%	20%	x	x	u	-6%
O=C(COC(=O)c1ccccc1[N+](=O)[O-])c1ccc(C2CCCCC2)cc1	9%	-2%	-56%	11µM*	0.13µM*	2%
CCN(C(=O)CSc1nc(-c2ccc(C(C)C)cc2)no1)c1ccccc1	x	x	x	x	9.5µM*	x
CCC(C)C(=O)OC1CCC=C2C=CC(C)C(CCC3CC(O)CC(=O)O3)[C@@H]21 (some centres not stated)	x	x	-1%	-2%	x	x
O=C(COC(=O)c1cccc(O)c1)Nc1nnc(-c2ccccc2)o1	-2%	0%	x	x	-19%	3%
COc1ccc(/C=C(\C#N)C(=O)OCC(=O)Nc2ccc(-c3nc4ccc(C)cc4s3)cc2)cc1	0.4µM*	0.45µM*	2.5µM*	1%	1.7µM*	0.65µM*
c1ccc2nc(SCc3cn4ccccc4n3)cnc2c1	u	u	u	1%	u	2%
CCC(C)(C)C1CCc2[nH]nc(C(=O)NC3CCCC3)c2C1 (configuration not stated)	17%	12%	x	x	-14%	-4%
CN(C)C(=O)C1CCN(Cc2c[nH]c3ccccc23)CC1	x	x	-1%[9.22 µM]	-3%[7.66 µM]	x	x
NC(=O)c1cc(-c2ccccc2)nc2ccc(Br)cc12	2%	2%	x	x	5%	6%
COc1ccc2c(=O)c(-c3nc(C)cs3)coc2c1	1.3µM*	0.63µM*	4.5µM*	u	0.76µM*	u
O=C(COC(=O)c1ccccc1Br)NCCc1ccc(F)cc1	2%	-3%	2%	-1%	-13%	1%
COc1ccc(S(=O)(=O)N(CC(=O)Nc2cc(C)cc(C)c2)c2ccc(Cl)cc2)cc1	x	x	-17%	x	-5%	x
CCOc1ccc(NC(=O)CC2C(=O)N(c3ccc(F)cc3)C(=O)N2CCc2sccc2C)cc1 (configuration not stated)	x	x	-1%	x	1%	x
SMILES	Rab9 promoter act	NPC1 promoter act	SMN2 splice up	KinaseGlo FLuc	FLuc modulator	ELG1 genotox
COc1ccc(CN=C2Nc3ccccc3CS2)cc1	1.6µM*	1µM*	3.5µM*	-22%	2.7µM*	u
CC(=O)Nc1ccc(N/C=C/C(=O)c2ccco2)cc1	1.6µM*	3.2µM*	28µM*	u	11µM*	4.6µM*
CC(C)OC(=O)CC(=O)CSc1nc2c(cc1C#N)CCC2	3%	-5%	-19%	-5%	19µM*	1%
CCC(C)NC(=O)c1cccc(NC(=O)c2nsc3ccccc23)c1 (configuration not stated)	x	x	x	x	6µM*	x
Cc1nnc(-c2ccccc2)o1	1%	0%	x	x	0%	3%
COCC(=O)N1CCc2nc(-c3ccccc3)c3c(c2C1)CO[C@@H](C)C3	x	x	7%[9.22 µM]	-1%[7.66 µM]	x	x
CCOc1ccc(NC(=O)Cn2c(=O)c(CNc3ccc(CC)cc3)cc3cc4c(cc32)OCO4)cc1	x	x	x	x	4%	x
O=C(COc1ccc(Br)cc1)c1ccc2c(c1)CCCC2	12%	16%	-8%	-5%	u	5%
Cc1cnc(NC(=O)c2cc3c(s2)CCCC3)s1	0.71µM*	u	u	-14%	0.27µM*	u
CC#CCOC(=O)C1=CCCN(C)C1	x	x	12%	0%	x	x
COc1cc(CCNC(C)=O)c(C(=O)/C=C/c2cccc(OC)c2OC)cc1OC	x	x	-48%	1%	x	x
Clc1ccccc1/C=C/c1nc(-c2ccccn2)no1	u	0.22µM*	x	x	0.11µM*	u
COc1ccc(-c2nc3c4ccccc4n(CC(=O)N4CCN(c5ccccc5OC)CC4)c(=O)n3n2)cc1	x	x	x	x	2%	x
Cc1ccc2nc(C)c(C(=O)N/N=C/c3ccco3)cc2c1	0%	0%	7%	-3%	u	4%
O=C(O)c1cc(-c2cccs2)nc2cc3c(cc12)OCCO3	-1%	3%	u	1%	9.5µM*	10%
COc1cc(/C=C2\OC(=O)c3c(OC)cccc32)ccc1O	u	u	-13%	-3%	3.4µM*	10µM*
O=C1C=C(O)c2c(O)cccc2C1=O	18%	6%	x	x	-11%	-1%
CC(C)c1ccc2c(c1)CC[C@H]1[C@@](C)(CN)CCC[C@@]21C	x	x	-6%[9.22 µM]	-6%[7.66 µM]	x	x
CN(C)S(=O)(=O)c1cccc2c1C(=O)c1ccccc1C2=O	-1%	-4%	-53%	-7%	4%	-1%
Nc1n[nH]c(-c2ccccc2)n1	-3%	3%	-5%	-5%	1%	1%
Cc1ccc(-n2ncc(C(=O)NCCc3ccccc3)c2C2CCN(C(=O)OC(C)(C)C)CC2)c(C)c1	x	x	x	x	-11%	x
Cc1c(C)n(Cc2ccccc2)c2ccc(C(=O)NCCc3ccccc3Cl)cc12	x	x	x	x	-15%	x
Cc1csc(NC(=O)c2ccoc2C)n1	u	u	13µM*	u	u	u

Screening data (PubChem BioAssay)
